Most compounds without a hit are left out; they make up all but 3% or so of the library.
LDHA block: LDHA (human) enzyme inhibition; purified LDHA, NADH/diaphorase-resazurin fluorescence; hits give low values; 480,000 compounds, 0.15% hits; P00338; activity change, % (values are at about 110 or 230 µM); in the data active = activity change below about -30%; inconclusive = mostly about -25% to -30%
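Enzyme activity of human lactate dehydrogenase 5 (2 nM; 0.06 mM NADH, 0.2 mM pyruvate, 5 min, RT) is measured via a resazurin/diaphorase fluorescence readout of residual NADH.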
ClpP mod: qHTS Assay for Activators of ClpP | ATP-dependent Clp protease proteolytic subunit (Bacillus subtilis (strain 168)), P80244 | purified B. subtilis ClpP, FRET peptide cleavage, 20 min | Potency, µM (titrated, usually from 57.5 µM) | 340,000 compounds, 1.9% hits | AID 651965, 2013; active = well fitted falling curve with a large enough effect; inconclusive = small, poorly fitted or top-dose-only effect; inactive = no such curve, though single readings can be large or run the other way; note: the source files actives as falling curves though it sought activators and does not explain the sign; nearly all actives have a fitted effect of over 65% in size
Target sequence (P80244 whole entry, looked up): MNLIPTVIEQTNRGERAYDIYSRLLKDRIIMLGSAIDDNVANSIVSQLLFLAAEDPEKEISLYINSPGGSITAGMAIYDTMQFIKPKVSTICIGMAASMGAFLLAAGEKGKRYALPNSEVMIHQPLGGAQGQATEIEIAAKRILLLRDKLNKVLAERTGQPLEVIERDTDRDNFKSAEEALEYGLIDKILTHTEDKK
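Buffer: 100 mM Tris/HCl pH8, 100 mM KCl, 0.05% low protease BSA, 2.5% glycerol, 0.01% Tween-20. ClpP 10 microg/mL final; 20 min RT; delta FRET normalized to ADEP and DMSO controls.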
ALOX12 inh: ALOX12 (human) lipoxygenase inhibition; purified 12hLO, xylenol orange hydroperoxide absorbance; AID 1671190; 580,000 compounds, 1.1% hits; Potency, µM (highest dose often 108 µM), most hits filed as inhibitors; P18054; active = well fitted inhibition curve with a large enough effect; inconclusive = small, poorly fitted or top-dose-only effect, or another doubt; inactive = no such curve, though single readings can be large or run the other way
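Purified human 12hLO at 150 nM in 25 mM Hepes, 0.01% Triton X-100, pH 7.0, preincubated 15 min at room temperature with compound. Reaction started with 40 uM arachidonic acid, 30 min at room temperature. Hydroperoxide measured by Fe-xylenol orange, 573/405 nm absorbance ratio.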
Chronic BCR inh: blocks chronic active B-cell receptor signaling; ABC-DLBCL IkBa-CBG/CBR reporter, luminescence ratio, 4 h; Potency, µM (top dose mostly 46.1 µM), actives largely listed as inhibitors; 340,000 compounds, 0.05% hits; AID 493014; active = well fitted inhibition curve with a large enough effect in the signal ratio, with a control signal flat, not every such curve was filed as active; inconclusive = small, poorly fitted or top-dose-only effect, or effect the other way, or a change in a side signal; the % refers to the signal ratio
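Cell line TMD8 (human ABC DLBCL), stably expressing tet-inducible CBG68-IkBa fusion and CBR; IMDM/0.5% FBS; cpd up to 46 uM; dox induction, 4 h, 37C/5% CO2; dual luminescence; green/red ratio; MG132 control.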
KCNH2 3.1 block: KCNH2 3.1 (human) potassium channel inhibition; U2OS KCNH2 3.1, thallium flux FluxOr; hits give low values; activity change, % (tested at about 1.8 µM); 340,000 compounds, 0.95% hits;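 active = maximum activity change below -70%; inconclusive = maximum activity change from -70% to -50%; inactive = maximum activity change above -50%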;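 note: thallium influx rate constant from kinetic fluorescence after stimulation buffer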
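Steps: virus added to U2OS suspension (4 h, RT, dark); medium with 10% FBS added, cells plated, 37 C overnight; FluxOr/Red40 loading buffer 45 min RT; stimulation buffer, 2 min kinetic read; rate constant normalized.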
KCNH2 WT inh: blocks the wildtype human KCNH2 potassium channel. AID 720551. Q12809. activity change, % at 1.84 µM. U2OS, BacMam KCNH2, thallium flux FluxOr; hits give low values. 340,000 compounds, 0.37% hits;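 active = maximum activity change below -70%; inconclusive = maximum activity change between -70% and -50%; inactive = maximum activity change above -50%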
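U2OS cells were transduced with wild-type KCNH2 virus (2.03 x 10^8 / mL) for 4 h at room temperature, then cultured overnight at 37 C. Thallium flux was read with FluxOr dye. Rate constants were normalized to DMSO controls.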
A number is an active result; – = inactive; ? = inconclusive; · = no result shown; [ ] = another dose, or the depositor's remark.

SMILES	LDHA block	ClpP mod	ALOX12 inh	Chronic BCR inh	KCNH2 3.1 block	KCNH2 WT inh
CCn1c(SCC(=O)Nc2ccc(N3CCOCC3)cc2)nnc1-c1ccncc1	–	·	–	–	-75.7	–
CNC(=S)N/N=C/c1cn(CCOc2ccc(OC)cc2)c2ccccc12	–	–	40µM	?	–	–
Cc1ccccc1NS(=O)(=O)c1cc(C(=O)N2CCc3ccccc3C2)ccc1C	–	–	–	–	–	–
N#Cc1ccccc1NC(=O)CSC1=Nc2ccccc2C2CC=NN12 (stereo not drawn)	–	·	–	20µM	–	–
Cc1cc(C)c(OCC(=O)Nc2ccc(N3CCOCC3)cc2)c(Br)c1	·	·	–	–	·	·
O=C(CCN1CCN(CCO)CC1)Nc1ccccc1	–	–	–	–	–	–
CCN1CCN(Cc2ccc(NC(=O)c3ccc(C)c(NC(=O)c4nccn4C)c3)cc2C(F)(F)F)CC1	–	–	–	–	–	–
CSc1ccc(/C=[N+](/[O-])c2ccccc2)cc1	–	·	?	·	·	·
Cn1c(=O)c2nc(Cl)c(-c3ccccc3)nc2n(C)c1=O	–	25µM	–	–	–	–
Cc1nnc(SCC(=O)Nc2sc3c(c2C#N)CCC(C)C3)n1Cc1ccccc1 (stereo not drawn)	–	·	20µM	·	·	·
CCN(CC)c1ccc(NC(=O)CCn2ccn3nc4c(c3c2=O)CCCC4)c(C)c1	·	·	–	·	·	·
COc1ccc(C(=O)C[n+]2cn(C(F)F)c3ccccc32)c(F)c1	-40.0	·	–	?	–	–
C=C(Cl)COc1ccc2c(CC)cc(=O)oc2c1	–	25.1µM	–	?	–	–
COc1ccc([C@H]2C[C@H](n3cc(C4CC4)nn3)[C@@H](O)CN2CC2CCCCC2)cc1	–	–	–	·	-84.3	–
COc1ccc(S(=O)(=O)N2CCOCC2)cc1NC(=O)COC(=O)C1CCC1	–	35.5µM	–	–	–	–
CC(=O)OCC=C(C)C	·	·	–	·	·	·
CC(=O)C1=C(O)C(=O)N(c2ccc(Br)cn2)C1c1ccccc1[N+](=O)[O-] (stereo not drawn)	–	·	?	?	–	–
O=C(Cn1nnc(-c2ccc(F)cc2)n1)N1CCOCC1	–	·	–	·	·	·
CCc1c(C)nc(SCc2nc(-c3cccc(C)c3)oc2C)[nH]c1=O	–	·	–	·	·	·
CS(=O)(=O)NC[C@H]1O[C@@H](CC(=O)N2CCN(c3ccccn3)CC2)[C@H](O)[C@@H]1O	·	·	–	·	·	·
CN(C)C(=O)c1cc2c(F)cccc2[nH]1	–	·	–	·	·	·
CC(=O)c1ccc(N2CCN(CC(O)COC(c3ccccc3)c3ccccc3C)CC2)cc1 (stereo not drawn)	–	·	0.63µM	–	-94	–
C=CCn1c(SCC(=O)N2c3ccccc3Sc3ccccc32)nnc1-c1ccco1	–	·	22µM	–	–	–
Cc1ccnc(NC(=O)C2CCN(S(=O)(=O)c3ccc(Cl)c(C(F)(F)F)c3)CC2)c1	–	31.6µM	–	–	–	–
CC(=O)NCCC(=O)Nc1sc2c(c1-c1nc3ccccc3[nH]1)CCCC2	–	?	–	–	–	–
SMILES	LDHA block	ClpP mod	ALOX12 inh	Chronic BCR inh	KCNH2 3.1 block	KCNH2 WT inh
Cc1ccc(N2C(=O)CC(NNc3nc4ccccc4s3)C2=O)cc1C (stereo not drawn)	–	13µM	–	–	–	–
COc1cc(SC#N)ccc1N=Cc1c(C)[nH]n(-c2ccc(C)cc2C)c1=O	–	?	–	·	–	–
NS(=O)(=O)c1ccc(CCNCc2cc(Br)ccc2OCc2ccccc2)cc1	–	–	?	–	-70	–
COc1cccc(CC(=O)N2CCC(n3cc(-c4nc(-c5ccccc5)no4)nn3)CC2)c1	·	·	–	·	·	·
COc1ccc(Br)cc1CN1CCCCCCC1	-30	–	?	–	–	–
Cc1cc(NCCCO)n2c(nc3ccccc32)c1C#N	–	·	–	–	–	–
O=[N+]([O-])c1ccc(/C=N\NS(=O)(=O)c2ccc(F)cc2)o1	–	–	–	–	-85	–
COc1cc2c(cc1NC(=O)/C=C/c1cc(OC)c(OC)c(OC)c1)oc1ccccc12	–	–	–	–	-87	–
COc1ccc2c(c1)/C(=C/c1cc(OC)c(OC)c(OC)c1)C(=O)N2	–	–	–	·	–	–
Cc1ccc(O)c(N)c1	–	–	·	–	–	–
O=C(c1cc(Cl)ccc1Cl)N1CCC(c2nc3ccccc3o2)CC1	–	·	–	·	·	·
Cc1ccc2[nH]c3c(c2c1)CCC3=O	–	25.1µM	–	?	–	–
CCCCCCCCCO	·	·	–	·	·	·
COc1cc(OC)c(C2CC(=O)N3CN(C)CSC3=C2C#N)cc1OC (stereo not drawn)	–	–	16µM	–	–	–
COc1ccc2cc(CN(CC3COCCO3)S(=O)(=O)c3ccccc3)c(=O)[nH]c2c1 (stereo not drawn)	–	?	–	–	·	–

Bioassay records (PubChem)
